Source: PubChem BioAssay (EPA / NIEHS)
Where “and” joins values, the source holds several entries; their conditions need not be identical. Equal values may be shown once. Records with an inconclusive call do not appear. Calls of active or inactive are those of the source. Rule for the calls, unless noted: active = hit-call score of the fitted dose curve at least 0.9, where 1 is the maximum; inconclusive = response in the unintended direction; inactive = score below 0.9.

Tests used:
[1] = biological target: Nuclear receptor subfamily 1 group I member 3 (Homo sapiens) (UniProt Q14994); assay: ATG_CAR_TRANS: Attagene TRANS-FACTORIAL HepG2 Assay for human Constitutive Androstane Receptor (CAR) (AID 2282969); settings: HepG2 Attagene TRANS-FACTORIAL CAR reporter;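 note: activators raise reporter mRNA above DMSO so AC50 marks induction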
Summary of the method: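 HepG2 cells transiently transfected with multiplexed GAL4-UAS reporter units expressing chimeric NR-Gal4 proteins; compound exposure 24 h. Reporter mRNA measured by RT-PCR, 6-FAM labelling, HpaI digestion and capillary electrophoresis; gain-of-signal fitted against DMSO baseline.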

[2] = biological target: Estrogen receptor (Homo sapiens) (UniProt P03372); assay: ATG_ERa_TRANS: Attagene TRANS-FACTORIAL HepG2 Assay for human Estrogen Receptor alpha (ERa) (AID 2282970); settings: HepG2 Attagene TRANS ERa GAL4 reporter, mRNA
Summary of the method: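 HepG2 cells transiently transfected with multiplexed GAL4-UAS reporter units read out chimeric NR-Gal4 activity. After 24 h compound exposure, reporter mRNA was quantified by RT-PCR, 6-FAM labeling, HpaI digestion and capillary electrophoresis, relative to DMSO.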

[3] = biological target: X-box-binding protein 1 (Homo sapiens) (UniProt P17861); assay: ATG_Xbp1_CIS: Attagene CIS-FACTORIAL HepG2 Assay for human X-box Binding Protein 1 (XBP1) (AID 2282972; active = hit-call score of the fitted dose curve at least 0.9, where 1 is the maximum; inactive = score below 0.9); settings: HepG2 XBP1 cis-element reporter, Attagene multiplex; actives raise or lower the signal
Summary of the method: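 Fluorescence-labelled cDNA fragments from reporter transcripts, separated by capillary electrophoresis, give the signal. Source: HepG2 cells transfected with promoter-driven reporter units, harvested 24 h post-dose. DMSO served as reference for bidirectional curve fitting.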

[4] = biological target: Estrogen-related receptor gamma (Homo sapiens) (UniProt P62508); assay: ATG_ERRg_TRANS: Attagene TRANS-FACTORIAL HepG2 Assay for human Estrogen-Related Receptor gamma (ERRg) (AID 2282977); settings: HepG2 Attagene TRANS reporter, ERRg transactivation;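 note: hits increase reporter signal over DMSO so potencies reflect activators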
Summary of the method: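 HepG2 cells transiently transfected with multiplexed GAL4-UAS reporter units and chimeric NR-Gal4 constructs were exposed to test chemicals for 24 h. Reporter mRNA was measured by RT-PCR, 6-FAM primer extension, HpaI digestion and capillary electrophoresis; gain-of-signal versus DMSO.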

[5] = ATG_M_06_TRANS: Attagene TRANS-FACTORIAL HepG2 Assay for M06 Transcription Factor (Internal Marker) (AID 2282983); settings: HepG2 Attagene TRANS M06 internal marker reporter;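 note: reporter transcript level by RT-PCR then capillary electrophoresis fluorescence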
Summary of the method: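 HepG2 cells transiently transfected with GAL4-UAS multiple reporter units, dosed 24 h. Reporter RNA reverse-transcribed, PCR-amplified, 6-FAM-labeled, HpaI-digested and quantified by capillary electrophoresis; this internal-marker signal fitted upward relative to DMSO.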

[6] = ATG_M_32_TRANS: Attagene TRANS-FACTORIAL HepG2 Assay for M32 Transcription Factor (Internal Marker) (AID 2282984); settings: HepG2 Attagene TRANS M32 internal marker reporter
Summary of the method: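 HepG2 cells transiently transfected with multiple GAL4-UAS reporter transcription units, dosed for 24 hours; reporter mRNA quantified by RT-PCR, 6-FAM primer extension, HpaI digestion and capillary electrophoresis. Gain-of-signal fitted versus DMSO baseline; internal background-control marker.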

[7] = biological target: Transcriptional activator Myb (Homo sapiens) (UniProt P10242); assay: ATG_Myb_CIS: Attagene CIS-FACTORIAL HepG2 Assay for human Myeloblastosis (Myb) Proto-Oncogene Transcription Factor (AID 2282986; active = hit-call score of the fitted dose curve at least 0.9, where 1 is the maximum; inactive = score below 0.9); settings: HepG2 Attagene CIS-FACTORIAL Myb reporter transcription; actives raise or lower the signal
Summary of the method: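 Transiently transfected HepG2 cells carrying a multiplexed cis-promoter reporter set report endogenous Myb activity after 24 h compound exposure. Reporter mRNA is read by RT-PCR with capillary electrophoresis of fluorescent products, fitted bidirectionally against DMSO.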

[8] = biological target: Nuclear respiratory factor 1 (Homo sapiens) (UniProt Q16656); assay: ATG_NRF1_CIS: Attagene CIS-FACTORIAL HepG2 Assay for human Nuclear Respiratory Factor 1 (NRF1) Orphan Gene (AID 2282987; active = hit-call score of the fitted dose curve at least 0.9, where 1 is the maximum; inactive = score below 0.9); settings: HepG2 NRF1 cis-element reporter, Attagene multiplex; actives raise or lower the signal
Summary of the method: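 HepG2 cells transiently transfected with multiple cis-regulated reporter units, exposed 24 h. Reporter mRNAs measured by RT-PCR, fluorescent labelling, HpaI digestion and capillary electrophoresis; bidirectional fitting against DMSO.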

[9] = ATG_NFI_CIS: Attagene CIS-FACTORIAL HepG2 Assay for human Nuclear Factor I (NFI) (AID 2282989; active = hit-call score of the fitted dose curve at least 0.9, where 1 is the maximum; inactive = score below 0.9); settings: HepG2 cis-regulatory reporter, NFI response element transcription; actives raise or lower the signal
Summary of the method: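 Read-out: reporter mRNA via RT-PCR plus capillary electrophoresis with fluorescence detection. Transiently transfected HepG2 (endogenous TF activity on cis promoters), 24 h compound exposure; gain or loss of signal fitted against DMSO.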

[10] = biological target: Myc proto-oncogene protein (Homo sapiens) (UniProt P01106); assay: ATG_Myc_CIS: Attagene CIS-FACTORIAL HepG2 Assay for human Myelocytomatosis (Myc) Proto-Oncogene Transcription Factor (AID 2282990; active = hit-call score of the fitted dose curve at least 0.9, where 1 is the maximum; inactive = score below 0.9); settings: HepG2, Attagene cis-reporter transcription factor activity; actives raise or lower the signal
Summary of the method: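 HepG2 cells transiently transfected with multiple cis-promoter-driven reporter transcription units, so endogenous TF activity is read. After 24 h compound exposure, reporter mRNA was quantified by RT-PCR, 6-FAM labelling, HpaI digestion and capillary electrophoresis; bidirectional fit versus DMSO.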

[11] = biological target: Steroid hormone receptor ERR1 (Homo sapiens) (UniProt P11474); assay: ATG_ERRa_TRANS: Attagene TRANS-FACTORIAL HepG2 Assay for human Estrogen-Related Receptor alpha (ERRa) (AID 2282971); settings: HepG2 Attagene TRANS reporter, ERRa transactivation
Summary of the method: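 HepG2 cells transiently transfected with GAL4-UAS reporter units and chimeric NR-Gal4 constructs; after 24 hour compound incubation, reporter mRNA quantified by RT-PCR, fluorescent labelling and capillary electrophoresis, gain of signal versus DMSO.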

[12] = ATG_M_19_TRANS: Attagene TRANS-FACTORIAL HepG2 Assay for M19 Transcription Factor (Internal Marker) (AID 2282974); settings: HepG2 Attagene TRANS-FACTORIAL M19 internal marker reporter
Summary of the method: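 HepG2 transiently transfected with GAL4-UAS multiplex reporter constructs, exposed 24 h; reporter RNA quantified by RT-PCR, 6-FAM labeling, HpaI digestion and capillary electrophoresis; internal background marker fitted upward versus DMSO.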

[13] = ATG_GAL4_TRANS: Attagene TRANS-FACTORIAL HepG2 Assay for GAL4 (Internal Marker) (AID 2282976); settings: HepG2 Attagene TRANS GAL4 internal marker reporter
Summary of the method: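 Background-control readout: GAL4-UAS reporter transcript in transiently transfected HepG2 cells after 24 h compound exposure. Measured by RT-PCR, 6-FAM primer extension, HpaI digest and capillary electrophoresis; gain-of-signal fit versus DMSO.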

[14] = biological target: Glucocorticoid receptor (Homo sapiens) (UniProt P04150); assay: ATG_GR_TRANS: Attagene TRANS-FACTORIAL HepG2 Assay for human Glucocorticoid Receptor (GR) (AID 2282978); settings: HepG2 Attagene TRANS GR reporter, mRNA transcription;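 note: activators score as hits since higher reporter transcript over DMSO is fitted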
Summary of the method: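 HepG2 cells transiently transfected with GAL4-UAS reporter units and exogenous GR-Gal4 chimera, dosed 24 h. Reporter mRNA by RT-PCR, FAM labeling, HpaI digest and capillary electrophoresis; gain-of-signal fit versus DMSO.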

[15] = biological target: Oxysterols receptor LXR-alpha (Homo sapiens) (UniProt Q13133); assay: ATG_LXRa_TRANS: Attagene TRANS-FACTORIAL HepG2 Assay for human Liver X Receptor alpha (LXRa) (AID 2282980); settings: HepG2 Attagene TRANS reporter, LXRa transactivation
Summary of the method: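 HepG2 cells transiently transfected with GAL4-UAS reporter units for chimeric NR-Gal4 proteins, exposed to chemicals for 24 h. Reporter mRNA quantified by RT-PCR and capillary electrophoresis; gain of signal fitted relative to DMSO.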

[16] = biological target: Oxysterols receptor LXR-beta (Homo sapiens) (UniProt P55055); assay: ATG_LXRb_TRANS: Attagene TRANS-FACTORIAL HepG2 Assay for human Liver X Receptor beta (LXRb) (AID 2282981); settings: HepG2 Attagene TRANS GAL4-LXRb reporter, mRNA
Summary of the method: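 HepG2 cells transiently transfected with multiple reporter transcription units carrying chimeric NR-Gal4 proteins acting on GAL4-UAS reporters; compound exposure 24 h. Reporter mRNA quantified by RT-PCR, 6-FAM labelling, HpaI digestion and capillary electrophoresis; gain of signal versus DMSO.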

[17] = biological target: Nuclear receptor subfamily 4 group A member 2 (Homo sapiens) (UniProt P43354); assay: ATG_NURR1_TRANS: Attagene TRANS-FACTORIAL HepG2 Assay for human Nuclear Receptor Related Protein 1 (NURR1) (AID 2282985); settings: HepG2 Attagene TRANS reporter, mRNA readout
Summary of the method: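 HepG2 cells transiently transfected with GAL4-UAS reporter units and chimeric NR-Gal4 constructs; chemical exposure 24 h. Reporter mRNA quantified by RT-PCR, fluorescent labelling and capillary electrophoresis; gain of signal fitted relative to DMSO baseline.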

[18] = biological target: Bile acid receptor (Homo sapiens) (UniProt Q96RI1); assay: ATG_FXR_TRANS: Attagene TRANS-FACTORIAL HepG2 Assay for Farnesoid X Receptor (FXR) (AID 2282979); settings: HepG2 Attagene TRANS FXR-GAL4 reporter transcription;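 note: hits raise reporter mRNA above DMSO so AC50 marks FXR activation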
Summary of the method: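 HepG2 cells were transiently transfected with GAL4-UAS reporters driven by chimeric NR-Gal4 proteins and dosed for 24 h. Reporter mRNA was quantified by RT-PCR, fluorescent labelling, HpaI digestion and capillary electrophoresis, with gain of signal scored versus DMSO.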

[19] = biological target: Hepatocyte nuclear factor 4-alpha (Homo sapiens) (UniProt P41235); assay: ATG_HNF4a_TRANS: Attagene TRANS-FACTORIAL HepG2 Assay for human Hepatocyte Nuclear Factor 4 alpha (HNF4a) (AID 2282982); settings: HepG2 HNF4a transactivation reporter, mRNA readout
Summary of the method: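 HepG2 cells transiently transfected with multiplexed GAL4-UAS reporter units responsive to chimeric NR-GAL4 proteins; compound exposure 24 h. Reporter mRNA quantified by RT-PCR, 6-FAM labelling, HpaI digestion and capillary electrophoresis; gain of signal versus DMSO baseline.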

Measured: AC50

Steroid hormone receptor ERR1 (Homo sapiens), sequence (P11474 whole entry, looked up, the tested form may be a part): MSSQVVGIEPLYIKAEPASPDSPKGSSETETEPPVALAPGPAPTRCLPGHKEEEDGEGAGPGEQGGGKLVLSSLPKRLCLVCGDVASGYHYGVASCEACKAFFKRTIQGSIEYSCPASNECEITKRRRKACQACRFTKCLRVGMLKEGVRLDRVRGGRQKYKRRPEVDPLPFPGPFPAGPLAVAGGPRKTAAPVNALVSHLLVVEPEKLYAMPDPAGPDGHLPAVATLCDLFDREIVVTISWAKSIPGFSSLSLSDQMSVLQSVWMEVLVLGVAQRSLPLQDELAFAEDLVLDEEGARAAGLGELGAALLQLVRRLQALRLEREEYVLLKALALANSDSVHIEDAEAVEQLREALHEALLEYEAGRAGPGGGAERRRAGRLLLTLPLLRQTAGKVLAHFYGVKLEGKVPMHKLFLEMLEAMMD
Glucocorticoid receptor (Homo sapiens), sequence (P04150 whole entry, looked up, the tested form may be a part): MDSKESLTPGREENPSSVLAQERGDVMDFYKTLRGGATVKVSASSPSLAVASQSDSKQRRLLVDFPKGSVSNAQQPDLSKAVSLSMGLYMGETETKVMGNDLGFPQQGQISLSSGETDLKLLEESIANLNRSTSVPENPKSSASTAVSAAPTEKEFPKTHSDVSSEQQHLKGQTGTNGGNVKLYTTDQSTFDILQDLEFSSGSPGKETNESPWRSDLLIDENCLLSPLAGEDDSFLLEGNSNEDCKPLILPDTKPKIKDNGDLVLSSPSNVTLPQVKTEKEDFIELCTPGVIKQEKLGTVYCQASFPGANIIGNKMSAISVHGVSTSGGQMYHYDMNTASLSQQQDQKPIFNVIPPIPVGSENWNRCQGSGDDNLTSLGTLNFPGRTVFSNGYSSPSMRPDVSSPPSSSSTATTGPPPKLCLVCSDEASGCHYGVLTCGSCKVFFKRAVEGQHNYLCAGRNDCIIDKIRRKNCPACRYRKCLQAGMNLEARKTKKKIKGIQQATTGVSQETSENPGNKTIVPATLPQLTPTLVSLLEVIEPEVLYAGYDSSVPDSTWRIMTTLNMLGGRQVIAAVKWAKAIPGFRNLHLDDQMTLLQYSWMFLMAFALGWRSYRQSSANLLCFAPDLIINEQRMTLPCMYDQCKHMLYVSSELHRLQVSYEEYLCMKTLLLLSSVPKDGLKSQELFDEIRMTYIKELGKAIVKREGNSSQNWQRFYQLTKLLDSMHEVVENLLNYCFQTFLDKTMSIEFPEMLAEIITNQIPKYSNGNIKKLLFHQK
Nuclear receptor subfamily 4 group A member 2 (Homo sapiens), sequence (P43354 whole entry, looked up, the tested form may be a part): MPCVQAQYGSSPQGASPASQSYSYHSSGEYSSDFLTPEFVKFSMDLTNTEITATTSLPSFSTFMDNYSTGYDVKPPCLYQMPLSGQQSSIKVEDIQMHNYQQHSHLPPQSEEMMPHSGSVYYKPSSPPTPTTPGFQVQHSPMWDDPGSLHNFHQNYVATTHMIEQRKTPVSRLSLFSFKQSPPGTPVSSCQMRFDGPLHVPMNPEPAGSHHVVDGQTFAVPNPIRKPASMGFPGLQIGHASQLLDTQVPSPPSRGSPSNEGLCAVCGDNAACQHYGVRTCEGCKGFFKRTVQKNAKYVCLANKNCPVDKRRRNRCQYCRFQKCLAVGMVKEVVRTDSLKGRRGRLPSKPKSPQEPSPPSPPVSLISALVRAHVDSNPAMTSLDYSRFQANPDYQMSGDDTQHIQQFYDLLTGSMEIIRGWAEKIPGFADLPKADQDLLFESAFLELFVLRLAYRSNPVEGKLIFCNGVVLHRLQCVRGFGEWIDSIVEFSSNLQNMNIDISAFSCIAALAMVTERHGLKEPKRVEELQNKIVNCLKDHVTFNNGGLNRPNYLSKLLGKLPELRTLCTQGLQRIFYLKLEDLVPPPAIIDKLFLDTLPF
Nuclear respiratory factor 1 (Homo sapiens), sequence (Q16656 whole entry, looked up): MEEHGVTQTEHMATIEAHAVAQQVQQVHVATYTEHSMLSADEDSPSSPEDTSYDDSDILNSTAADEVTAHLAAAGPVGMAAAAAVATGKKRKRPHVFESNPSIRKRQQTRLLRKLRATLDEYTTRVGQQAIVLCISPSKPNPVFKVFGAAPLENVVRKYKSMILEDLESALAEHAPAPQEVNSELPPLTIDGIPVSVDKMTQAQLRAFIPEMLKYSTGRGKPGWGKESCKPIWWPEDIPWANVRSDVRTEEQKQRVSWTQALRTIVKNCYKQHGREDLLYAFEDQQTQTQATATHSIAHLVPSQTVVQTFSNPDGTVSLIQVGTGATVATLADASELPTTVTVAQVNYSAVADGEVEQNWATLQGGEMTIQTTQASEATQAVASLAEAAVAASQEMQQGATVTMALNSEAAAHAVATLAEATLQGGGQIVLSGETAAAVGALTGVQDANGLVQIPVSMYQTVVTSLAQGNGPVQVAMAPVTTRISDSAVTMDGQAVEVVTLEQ
Estrogen-related receptor gamma (Homo sapiens), sequence (P62508 whole entry, looked up, the tested form may be a part): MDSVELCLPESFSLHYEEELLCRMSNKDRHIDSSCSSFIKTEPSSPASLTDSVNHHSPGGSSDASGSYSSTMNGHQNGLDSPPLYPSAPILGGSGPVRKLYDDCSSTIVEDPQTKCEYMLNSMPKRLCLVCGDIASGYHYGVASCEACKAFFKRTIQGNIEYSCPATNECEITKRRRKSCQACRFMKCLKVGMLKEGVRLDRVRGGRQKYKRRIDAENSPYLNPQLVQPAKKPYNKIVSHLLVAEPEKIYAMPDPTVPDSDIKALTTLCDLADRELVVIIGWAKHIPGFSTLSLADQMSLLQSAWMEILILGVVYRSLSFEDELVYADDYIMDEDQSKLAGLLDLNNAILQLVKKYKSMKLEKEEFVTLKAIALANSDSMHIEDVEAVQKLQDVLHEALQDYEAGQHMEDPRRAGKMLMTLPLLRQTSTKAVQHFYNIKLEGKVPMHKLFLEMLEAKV
Estrogen receptor (Homo sapiens), sequence (P03372 whole entry, looked up, the tested form may be a part): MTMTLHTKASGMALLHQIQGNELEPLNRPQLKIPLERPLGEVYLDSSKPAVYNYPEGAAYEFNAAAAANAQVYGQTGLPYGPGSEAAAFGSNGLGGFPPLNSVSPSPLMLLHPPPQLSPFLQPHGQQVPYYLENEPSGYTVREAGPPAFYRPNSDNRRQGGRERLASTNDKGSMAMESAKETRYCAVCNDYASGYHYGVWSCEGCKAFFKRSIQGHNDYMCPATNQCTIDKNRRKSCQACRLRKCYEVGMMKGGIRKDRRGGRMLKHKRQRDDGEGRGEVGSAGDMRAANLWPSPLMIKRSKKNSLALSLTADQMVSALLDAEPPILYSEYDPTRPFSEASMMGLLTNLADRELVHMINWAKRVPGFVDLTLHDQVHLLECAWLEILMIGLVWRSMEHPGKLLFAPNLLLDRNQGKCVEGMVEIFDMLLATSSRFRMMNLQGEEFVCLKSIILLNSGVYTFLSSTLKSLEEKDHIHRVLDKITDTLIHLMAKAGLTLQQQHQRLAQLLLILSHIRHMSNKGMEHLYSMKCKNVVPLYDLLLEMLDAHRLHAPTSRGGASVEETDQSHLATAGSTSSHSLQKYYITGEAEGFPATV
Oxysterols receptor LXR-beta (Homo sapiens), sequence (P55055 whole entry, looked up, the tested form may be a part): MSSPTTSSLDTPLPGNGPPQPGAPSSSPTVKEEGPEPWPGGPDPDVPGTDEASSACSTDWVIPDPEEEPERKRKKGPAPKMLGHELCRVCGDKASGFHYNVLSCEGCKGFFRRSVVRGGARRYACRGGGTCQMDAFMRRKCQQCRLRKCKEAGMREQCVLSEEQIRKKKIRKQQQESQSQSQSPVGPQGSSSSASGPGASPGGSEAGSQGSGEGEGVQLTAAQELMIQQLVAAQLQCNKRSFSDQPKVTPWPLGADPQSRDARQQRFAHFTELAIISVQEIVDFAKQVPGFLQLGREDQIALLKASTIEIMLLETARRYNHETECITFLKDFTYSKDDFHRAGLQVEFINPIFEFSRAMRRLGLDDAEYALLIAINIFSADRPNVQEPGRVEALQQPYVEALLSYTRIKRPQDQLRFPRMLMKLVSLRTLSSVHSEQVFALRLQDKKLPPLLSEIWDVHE
Nuclear receptor subfamily 1 group I member 3 (Homo sapiens), sequence (Q14994 whole entry, looked up, the tested form may be a part): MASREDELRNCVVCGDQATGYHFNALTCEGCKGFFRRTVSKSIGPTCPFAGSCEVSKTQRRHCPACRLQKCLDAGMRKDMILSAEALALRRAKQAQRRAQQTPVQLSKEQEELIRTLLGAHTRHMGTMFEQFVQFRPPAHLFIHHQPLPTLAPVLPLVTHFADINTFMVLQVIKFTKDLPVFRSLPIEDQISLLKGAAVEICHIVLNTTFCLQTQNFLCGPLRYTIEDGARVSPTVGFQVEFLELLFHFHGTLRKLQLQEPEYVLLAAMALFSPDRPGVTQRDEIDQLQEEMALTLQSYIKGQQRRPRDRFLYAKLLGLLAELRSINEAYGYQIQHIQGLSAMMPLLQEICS
Transcriptional activator Myb (Homo sapiens), sequence (P10242 whole entry, looked up): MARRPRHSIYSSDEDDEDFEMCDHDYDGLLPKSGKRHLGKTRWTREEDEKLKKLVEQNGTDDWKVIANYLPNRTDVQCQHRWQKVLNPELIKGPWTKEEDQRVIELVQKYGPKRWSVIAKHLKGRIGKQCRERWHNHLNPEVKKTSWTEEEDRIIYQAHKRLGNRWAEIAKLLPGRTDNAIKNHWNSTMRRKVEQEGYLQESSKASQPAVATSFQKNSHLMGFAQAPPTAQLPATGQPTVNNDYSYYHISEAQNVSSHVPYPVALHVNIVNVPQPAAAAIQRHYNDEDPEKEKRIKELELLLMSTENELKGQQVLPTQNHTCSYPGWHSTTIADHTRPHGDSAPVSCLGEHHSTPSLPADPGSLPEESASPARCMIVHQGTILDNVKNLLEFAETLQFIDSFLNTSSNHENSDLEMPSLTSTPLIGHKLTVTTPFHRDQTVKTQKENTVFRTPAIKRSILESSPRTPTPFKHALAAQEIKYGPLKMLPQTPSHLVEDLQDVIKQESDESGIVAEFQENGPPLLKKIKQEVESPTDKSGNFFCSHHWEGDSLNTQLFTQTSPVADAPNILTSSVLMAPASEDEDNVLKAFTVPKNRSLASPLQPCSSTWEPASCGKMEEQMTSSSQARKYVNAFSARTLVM

CCCCCCC(C)(C)C(=O)O
inactive: [1] | [3] | [4] | [5] | [6] | [7] | [8] | [9] | [10]
active: [2] 26.4 µM

O=C1c2ccccc2C(=O)c2c(O)c(O)cc(O)c21
active: [2] 4.9 µM | [17] 47 µM
not listed: [18] | [19]
inactive: all other assays above

C=CC(=O)OCCC(F)(F)C(F)(F)C(F)(F)C(F)(F)C(F)(F)C(F)(F)F
active: [2] 12.8 µM
not listed: [5] | [6] | [9] | [11] | [12] | [16] | [19]
inactive: all other assays above

FC(F)(F)N1C(F)(F)C(F)(F)OC(F)(F)C1(F)F
not listed: [4] | [7] | [11] | [12] | [15] | [19]
inactive: all other assays above

c1cc2cccc3c4cccc5cccc(c(c1)c23)c54
not listed: [3] | [6] | [7] | [12] | [13] | [15] | [16] | [19]
inactive: all other assays above

FC(F)(F)C(F)(F)C(F)(F)Br
not listed: [4] | [5] | [11] | [18]
inactive: all other assays above

Cc1cncc(C)c1
inactive: [1] | [2] | [11] | [3] | [4] | [19] | [7] | [8] | [9] | [10]

CCO[Si](CCC1CCC2OC2C1)(OCC)OCC (stereo unspecified)
not listed: [11] | [17] | [19]
inactive: all other assays above

C=CCOCC(CO)(CO)CO
not listed: [11] | [13] | [16] | [19]
inactive: all other assays above
